Test results reported in the supplement of paper PMC7057948, “A genome-wide approach for identification and characterisation of metabolite-inducible systems” (Nature Communications, 2020).

How the values were obtained:
Test in all cases: relative induction of RFP reporter vs primary effector (background-corrected); higher = stronger activation of the biosensor
Details in all cases: inducer concentration 5 mM; 6 h; Cupriavidus necator H16; minimal medium + 0.4% gluconate
[1] = test system: AcoR/P_H16_RS19445 acetoin biosensor (pEH052)
Procedure: (§1)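 C. necator H16 strains, each carrying one of 21 transcription factor/inducible promoter–mRFP biosensor plasmids, were grown in minimal medium in 96-well plates (robotic platform). Each was exposed to 46 structurally or metabolically related compounds at 5 mM at 30 °C. OD-normalised RFP fluorescence was read 6 h later and expressed as relative induction (%) = 100 × (FL compound − FL uninduced)/(FL primary inducer − FL uninduced); mean of n=4.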

[2] = test system: AraC/P_araBAD L-arabinose biosensor (pEH176)
Procedure: as §1

[3] = test system: BenM/P_H16_RS09790 benzoate biosensor (pEH148)
Procedure: as §1

[4] = test system: FdsR/P_H16_RS03165 formate biosensor (pEH134)
Procedure: as §1

[5] = test system: GabR/P_H16_RS23655 GABA biosensor (pEH256)
Procedure: as §1

[6] = test system: HpdR/P_H16_RS18295 3-hydroxypropanoate biosensor (pEH010)
Procedure: as §1

[7] = test system: KynR/P_H16_RS14030 L-kynurenine biosensor (pEH136)
Procedure: as §1

[8] = test system: NahR/P_H16_RS08125 salicylate biosensor (pEH042)
Procedure: as §1

[9] = test system: OapR/P_H16_RS01330 beta-alanine biosensor (pEH147)
Procedure: as §1

[10] = test system: PcaQ/P_H16_RS30145 3,4-dihydroxybenzoate biosensor (pEH161)
Procedure: as §1

[11] = test system: PhgR/P_H16_RS05530 phenylglyoxylate biosensor (pEH155)
Procedure: as §1

[12] = test system: PhhR/P_H16_RS18365 L-phenylalanine biosensor (pEH137)
Procedure: as §1

[13] = test system: SauR/P_H16_RS13695 sulfonatoacetate biosensor (pEH157)
Procedure: as §1

[14] = test system: TtdR/P_H16_RS10665 tartrate biosensor (pEH083)
Procedure: as §1

[15] = test system: XdhR/P_H16_RS05055 xanthine biosensor (pEH154)
Procedure: as §1

[16] = test system: heterologous inducible system pEH002 (rhamnose/acrylate/cumate/itaconate set)
Procedure: as §1

[17] = test system: heterologous inducible system pEH020 (rhamnose/acrylate/cumate/itaconate set)
Procedure: as §1

[18] = test system: heterologous inducible system pEH040 (rhamnose/acrylate/cumate/itaconate set)
Procedure: as §1

[19] = test system: heterologous inducible system pEH086 (rhamnose/acrylate/cumate/itaconate set)
Procedure: as §1

[20] = test system: BadR/P_H16_RS27200 cyclohexanecarboxylate biosensor (pEH159)
Procedure: as §1
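Further: RFP excited at 585 nm with emission read at 620 nm, culture medium blanks subtracted from fluorescence and absorbance prior to normalisation.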

Structure (SMILES) | relative induction of RFP reporter [1] [%] | relative induction of RFP reporter [2] [%] | relative induction of RFP reporter [3] [%] | relative induction of RFP reporter [4] [%] | relative induction of RFP reporter [5] [%] | relative induction of RFP reporter [6] [%] | relative induction of RFP reporter [7] [%] | relative induction of RFP reporter [8] [%] | relative induction of RFP reporter [9] [%] | relative induction of RFP reporter [10] [%] | relative induction of RFP reporter [11] [%] | relative induction of RFP reporter [12] [%] | relative induction of RFP reporter [13] [%] | relative induction of RFP reporter [14] [%] | relative induction of RFP reporter [15] [%] | relative induction of RFP reporter [16] [%] | relative induction of RFP reporter [17] [%] | relative induction of RFP reporter [18] [%] | relative induction of RFP reporter [19] [%] | relative induction of RFP reporter [20] [%]
O=C(O)CC(=O)C(=O)O [oxaloacetate] | 0.0874 | -0.00919 | -0.0305 | 2.96 | -0.991 | 0.0505 | -0.384 | 0.0244 | 0.302 | -0.0492 | -0.502 | -0.153 | 0.016 | -0.0827 | -0.199 | 0.0189 | -0.323 | -0.91 | -0.0639 | –
Oc1ccccc1 [phenol] | -1.65 | -0.0137 | -0.0189 | -3.17 | -2.32 | -0.39 | -0.287 | 0.011 | -1.38 | -0.0887 | -0.147 | -0.522 | 0.0243 | 0.576 | -0.78 | -0.0073 | -2.66 | -1.14 | -0.575 | –
O=c1[nH]cnc2nc[nH]c12 [hypoxanthine] | -1.99 | 0.0138 | -0.0181 | -4.61 | -0.0294 | 0.126 | -0.263 | 0.0182 | 1.08 | -0.186 | 0.109 | -0.204 | 0.0689 | 0.797 | 166 | 0.00894 | -1.8 | -0.718 | 0.0665 | –
NCCc1ccc(O)c(O)c1 [dopamine] | 0.498 | -0.00264 | 0.0224 | 2.79 | 0.204 | 0.166 | 0.568 | 0.0188 | 0.108 | 0.356 | 0.249 | 0.138 | 0.18 | 1.41 | 0.0292 | 0.0361 | 0.433 | 1.22 | 0.396 | –
Oc1ccccc1O [catechol] | 1.82 | -0.00935 | 9.72 | -2.57 | 3.82 | 0.415 | 0.704 | 0.0978 | -1.89 | 0.794 | 0.769 | -0.0234 | 0.114 | 2.09 | 0.259 | 0.0302 | -0.684 | 4.75 | -0.178 | –
NCC(O)C(=O)O (configuration not stated) [3-amino-2-hydroxypropanoate] | -0.589 | 0.017 | -0.00343 | -6.17 | -1.08 | -0.132 | -0.0139 | 0.0227 | 33.2 | -0.0272 | -0.304 | -0.491 | 0.0914 | 0.315 | -0.317 | 0.0153 | -1.25 | 0.821 | 0.238 | –
CCCC(=O)O [butyric acid] | -2.08 | -0.0107 | -0.0464 | -1.59 | -2.45 | -0.186 | -0.35 | -0.000826 | -0.94 | 0.636 | -0.41 | -0.461 | 0.0337 | -0.384 | -0.758 | -0.00916 | -1.33 | -0.981 | -0.0776 | –
O=C(O)C1=CCCCC1 [cyclohexene-1-carboxylate] | 2.55 | -0.0101 | 156 | -3.7 | -1.27 | -0.493 | 0.423 | -0.00892 | 1.03 | -0.0381 | -0.121 | -0.244 | 0.0222 | 0.391 | 0.161 | 0.0231 | 0.24 | 1.34 | 0.551 | –
O=C(O)[C@@H](O)[C@@H](O)[C@H](O)[C@@H](O)C(=O)O [glucarate] | 16.6 | -0.00794 | 0.00581 | -1.03 | 0.559 | 0.059 | 0.0265 | 0.0258 | 0.058 | 0.00441 | -0.232 | -0.08 | -0.0162 | -0.0655 | 0.202 | 0.0271 | 0.067 | 0.131 | 0.127 | –
O=C(O)C(O)c1ccccc1 (configuration not stated) [mandelic acid] | 4.07 | 0.0229 | 0.175 | 1.81 | 1.32 | 0.0419 | -0.345 | -0.000243 | 0.364 | 0.0192 | -0.332 | -0.406 | 0.0426 | -0.395 | -0.0998 | 0.0137 | 0.769 | 1.17 | 0.563 | –
O=C(O)CC(CC(=O)O)C(=O)O [tricarballylate] | -0.69 | -0.0168 | -0.036 | -2.35 | -2.41 | -0.311 | -0.332 | -0.00531 | -1.38 | -0.249 | -0.562 | -0.293 | 0.0103 | 1.3 | -1.15 | 0.0188 | -1.48 | 0.497 | -0.0817 | -0.288
O=C(O)C[C@H](O)C(=O)O [L-malate] | -0.197 | 0.0102 | -0.00804 | 15.3 | -2.18 | 0.127 | 0.34 | 0.0296 | 0.168 | 0.148 | -0.316 | 0.413 | -0.0175 | 1.58 | 0.88 | 0.00418 | -0.286 | -0.274 | 0.726 | –
O=C(O)c1ccc(O)cc1 [4-hydroxybenzoate] | 0.234 | -0.0125 | -0.00462 | 1.94 | -0.622 | 0.357 | -0.184 | 0.159 | -0.798 | 212 | -0.153 | -0.483 | -0.0101 | 0.895 | -0.191 | 0.0183 | -0.27 | -0.0264 | 0.318 | –
O=C(O)C1CCCC1 [cyclopentane-1-carboxylate] | 9.44 | 0.014 | 0.298 | -2.26 | -1.83 | -0.057 | 0.335 | -0.00226 | 3.18 | -0.184 | -0.24 | -0.439 | 0.584 | 1.99 | 0.428 | -0.0145 | 0.409 | 7.83 | 0.259 | –
C[C@H](O)C(=O)O [L-lactate] | 29 | -0.0302 | -0.0365 | 1.58 | -1.56 | 0.0155 | -0.0815 | 0.00963 | -0.633 | -0.0469 | -0.429 | -0.296 | -0.0258 | 0.33 | -0.526 | 0.0108 | -1.63 | -1.88 | -0.0751 | 0.636
